GLA spleen mod: inhibitors or activators of human alpha-galactosidase in spleen homogenate; 240,000 tested, 0.008% active; Potency, µM (series often up to 80 µM), for inactives: top-dose activity change, negative = inhibition, usual class: inhibitors; human spleen homogenate, 4MU-alpha-Gal fluorescence, 40 min; P06280;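 note: potency is the fitted concentration of half-maximal effect; 0% = enzyme with vehicle and -100% = no enzyme basal signal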
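Fluorogenic readout (Ex 365/Em 440 nm) of 4-methylumbelliferone released from 1 mM 4-MU-alpha-galactoside by spleen homogenate, 40 min at 37C, pH 5.0. Data normalized to no-enzyme and enzyme controls; Hill-equation AC50 from compound titrations.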
GLA inh pH 4.5: inhibitors of human alpha-galactosidase A at pH 4.5; P06280; 230,000 tested, under 10 active; purified enzyme, 4-MU-alpha-Gal fluorescence, pH 4.5; activity change, negative = inhibition, % at 105 µM;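 note: 0% = full activity with enzyme and -100% = basal without enzyme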
Target sequence (P06280 whole entry, looked up): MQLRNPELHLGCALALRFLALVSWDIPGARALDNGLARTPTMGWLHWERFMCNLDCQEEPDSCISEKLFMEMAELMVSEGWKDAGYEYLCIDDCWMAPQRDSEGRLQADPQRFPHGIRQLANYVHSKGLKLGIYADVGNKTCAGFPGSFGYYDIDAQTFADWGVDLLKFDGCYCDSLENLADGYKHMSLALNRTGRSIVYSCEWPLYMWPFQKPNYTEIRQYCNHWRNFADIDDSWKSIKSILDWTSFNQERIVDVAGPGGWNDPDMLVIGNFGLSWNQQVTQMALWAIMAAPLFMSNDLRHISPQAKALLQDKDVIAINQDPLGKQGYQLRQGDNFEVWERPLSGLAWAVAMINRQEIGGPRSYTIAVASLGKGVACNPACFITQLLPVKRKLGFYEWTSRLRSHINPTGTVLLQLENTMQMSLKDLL
N370S GC mod: inhibits or activates N370S mutant glucocerebrosidase; N370S GC spleen homogenate, 4MU-glucoside fluorescence; Potency, µM (series often up to 59.4 µM), inactives show top-dose activity change, negative = inhibition, hits mostly inhibitors; 330,000 tested, 0.092% active;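 note: potency is the fitted concentration of half-maximal effect; 0% = full enzyme activity and -100% = no enzyme basal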
GAA glycogen: GAA glycogen-cleavage inhibition or activation; P10253; recombinant GAA, glycogen substrate, Amplex Red glucose oxidase fluorescence; Potency, µM (series often up to 76.4 µM), inactives show at the top dose activity change, negative = inhibition, usual class: inhibitors; 300,000 tested, 0.38% active;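 note: potency is the fitted concentration of half-maximal effect; 0% = full enzyme reaction and -100% = no-enzyme basal signal; the screen sought inhibitors and activators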
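Recombinant human alpha-glucosidase (4 nM final) hydrolysed bovine liver glycogen (30 ug) for 40 min at 37 C in pH 5.0 citrate/phosphate with 0.01% Tween-20. Released glucose detected by glucose oxidase/Amplex Red, Ex 573/Em 610 nm. Compounds up to 77 uM; AC50 from Hill fits.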
GAA spleen mod: inhibitors or activators of human alpha-glucosidase in spleen homogenate | P10253 | human spleen homogenate, 4-MU-alpha-glucoside fluorescence | Potency, µM (top dose mostly 79.9 µM), inactives show at the top dose activity change, negative = inhibition, hits mostly inhibitors | 240,000 tested, 0.006% active | AID 2112;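 note: potency is the fitted concentration of half-maximal effect; 0% = enzyme with vehicle and -100% = no enzyme basal signal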
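Human spleen homogenate (1 ug) incubated with compounds and 1 mM 4-methylumbelliferyl-alpha-D-glucopyranoside in pH 5.0 citrate/phosphate buffer, 37 C, 40 min. Stopped at pH 10; 4-MU fluorescence (Ex 365/Em 440 nm); AC50 by Hill fit.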
GAA inh: alpha-glucosidase (human) inhibition; P10253; purified human GAA, 4-MU-alpha-glucoside fluorescence; Potency, µM (highest dose often 76.9 µM), for the others: top-dose activity change, negative = inhibition, actives largely listed as inhibitors; 200,000 tested, 0.005% active;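 note: potency is the fitted concentration of half-maximal effect; plate controls were uninhibited enzyme wells for no effect and no-enzyme background for full effect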
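Fluorogenic assay: 4 nM human alpha-glucosidase with 400 uM 4-methylumbelliferyl-alpha-D-pyranoside in 50 mM citrate/phosphate, 0.005% Tween-20, pH 5.0, 20 min at room temperature. Compounds tested up to 77 uM; AC50 from Hill fits.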
The depositor's hits bear a star; ? = inconclusive; / = not tested or not shown; [ ] = dose if it differs, or a comment. Shown are actives, neighbours in structure and some others; about 0.41% of the full set was active somewhere. Calls come from the whole dose curve; as a rule, active = well fitted curve in the direction sought with a large enough effect; inconclusive = small, poorly fitted or top-dose-only effect, or another doubt; inactive = no such curve, though single readings can be large; an effect the other way counts as inactive or inconclusive.

SMILES	GLA spleen mod	GLA inh pH 4.5	N370S GC mod	GAA glycogen	GAA spleen mod	GAA inh
Fc1ccc(-c2csc(-c3nc(-c4ccc(Br)s4)cs3)n2)cc1	/	/	/	0%[76.3 µM]	/	/
OC1CCN(C(=S)Nc2ccc(Nc3ccccc3)cc2)CC1	2%	-2	-1%	4µM*	5%	8%
Cc1ccc(CNc2ccc3c(c2)OCO3)cc1	-4%	0	-5%	-27%	7%	5%
C#CCOCCOCCOCCNc1nc(N2CCN(C(=O)CCCCCCCCCCNC(=O)Cn3cc(C[C@@H](C)O)nn3)CC2)nc(N2CCN(C(=O)CCCCCCCCCCNC(=O)[C@H](CCCCN)n3cc(CCCC(=O)O)nn3)CC2)n1	/	/	-14%	/	/	/
CCOC(=O)C1=C(C)N=C2c3ccccc3C(=O)C2C1c1ccc(Cl)cc1 (configuration not stated)	-2%	1	-5%[12.8 µM]	-29%	-10%	-3%
CCN(CC)c1ccc(/C=N/Nc2cccc(C)c2)c(O)c1	-3%	2	-2%	-27%	-9%	1%
Cc1ccc(-c2nc3ccc(Br)cn3c2Nc2ccc3c(c2)OCO3)o1	/	/	/	-12%[76.3 µM]	/	/
CCCCCCCCCCCCCCOS(=O)(=O)O	-28%	/	-8%	/	-16%	/
CC(C)C[C@H](NC(=O)[C@H](CC(C)C)NC(=O)[C@@H](Cc1c[nH]c2ccccc12)NC(=O)[C@H](Cc1ccccc1)NC(=O)[C@@H](Cc1c[nH]c2ccccc12)NC(=O)[C@H](CCC(N)=O)NC(=O)[C@H](CCC(N)=O)NC(=O)[C@@H]1CCCN1C(=O)[C@H](CCCCN)NC(=O)[C@@H]1CCCN1C(=O)[C@@H](CCCNC(=N)N)NC(=O)[C@@H]1CCCN1C(=O)CNC(=O)[C@H](CC(C)C)NC(=O)[C@H](CC(C)C)NC(=O)[C@H](Cc1ccc(O)cc1)NC(=O)CNC(=O)[C@H](C)NC(=O)[C@H](CO)NC(=O)[C@H](CC(N)=O)NC(=O)[C@H](CC(C)C)NC(=O)[C@@H](NC(=O)[C@H](Cc1c[nH]c2ccccc12)NC(=O)CN)[C@@H](C)O)C(N)=O	-1%	/	-5%	/	-2%	/
OC1OC[C@@H](O)[C@@H](O)[C@@H]1O (some centres not stated)	-11%	/	-5%	/	0%	/
CO[C@@H]1CC[C@@]2(C)[C@@H](CC[C@@]3(C)[C@H]2CC=C2[C@H]4CC(C)(C)[C@H](O)[C@@H](OC(C)=O)[C@]4(CO)[C@H](O)C[C@]23C)[C@@]1(C)CO (tested in a mixture with another compound)	-6%[29.1 µM]	2	-26%[21.6 µM]	/	7%[29.1 µM]	/
Oc1ccc(/C=N/NC(=S)NCC2CCCO2)cc1 (configuration not stated)	-1%	-10	/	32µM*	-11%	-2%
CC(=O)Nc1sc2c(c1C(c1cccc(Cl)c1)N1CCN(CCO)CC1)CCCC2 (configuration not stated)	6%	-10	18µM*	6%	-1%	-13%
S=C(Nc1ccccc1)N1CCC(C2CCN(C(=S)Nc3ccccc3)CC2)CC1	5%	-11	6%	-8%	0%	0%
CCCCCC(O)c1ccc([C@H]2CCC(=O)[C@@H]2CCCCCCC(=O)O)cc1 (some centres not stated)	2%	/	-5%	/	5%	/
CC(C)(C)c1cc(CNC2CS(=O)(=O)C[C@@H]2O)cc(C(C)(C)C)c1O (some centres not stated)	10%	0	?	16µM*	4%	7%
O=C(Nc1cc(S(=O)(=O)N2CCOCC2)ccc1N1CCCC1)c1cc(=O)[nH]c2ccccc12	-4%	12	16%	?	10µM*	/
Oc1ccc(/C=N/N2CCN(c3ccccn3)CC2)cc1	-5%	4	3%	11µM*	-3%	/
COCCCNC(=S)NNC(=S)Nc1ccc(OC)cc1	2%	1	1%	4.5µM*	1%	/
CCOC(=O)C1OC1C(=O)N[C@@H](CC(C)C)C(=O)NCCC(C)C (some centres not stated)	2%	/	-2%	/	5%	/
Cc1c(NC(=O)OCCNC(=O)Nc2ccccc2)sc(=S)n1C	5%	-8	?	?	13%	-11%
COc1ccc2c(c1)-c1c(sn(-c3ccc(OC)c(OC)c3)c1=S)C(C)(C)N2	-14%	-2	-3%	22µM*	-3%	-10%
NCC(O)COc1cccc2ccccc12 (configuration not stated)	-4%	/	-3%	/	-6%	/
Cc1nn(C(C)C(=O)NC2CCCCC2)c(=O)c2c1sc1ccccc12 (configuration not stated)	/	/	/	4%[76.3 µM]	/	/
Cc1ccc(N/C=C/C(=O)C(C)(C)C)c(O)c1	-2%	-5	4%	40µM*	-6%	0%
SMILES	GLA spleen mod	GLA inh pH 4.5	N370S GC mod	GAA glycogen	GAA spleen mod	GAA inh
S=C(Nc1ccc(Nc2ccccc2)cc1)N1CCN(c2ncccn2)CC1	2%	-3	-8%	8.9µM*	-7%	2%
CCOC(=O)N1CCN(c2ccc(O)cc2)CC1	0%	5	11%	25µM*	0%	-6%
CCOC(=O)c1ccc(NC(=O)c2ccc3c(c2)NC(=O)c2ccccc2S3)cc1	/	/	/	10%[76.3 µM]	/	/
CCOC(=O)C1CCCN(C(=S)Nc2ccc(Nc3ccccc3)cc2)C1 (configuration not stated)	7%	-6	5%	40µM*	-11%	-14%
COC(=O)CC1=COC(O)C2C(CO)=CC[C@@H]12 (some centres not stated)	10%[17.5 µM]	/	-9%[12.8 µM]	/	1%[17.4 µM]	/
Cc1noc(C)c1-c1ccc2ncnc(NCc3ccco3)c2c1	0%	/	4%	/	6%	/
Cc1noc(C)c1S(=O)(=O)N(CC(=O)NC1CCC(C)CC1)c1ccc(C(C)C)cc1 (configuration not stated)	/	/	4%	/	/	/
Cc1ccc(Cl)cc1N1CCN(S(=O)(=O)c2ccc3[nH]c(=O)c(=O)[nH]c3c2)CC1	6%	3	8.9µM*	3%	0%	-4%
C#CCOCCOCCOCCNc1nc(N2CCN(C(=O)CCCCCCCCCCNC(=O)[C@@H](CCSC)n3cc(CCO)nn3)CC2)nc(N2CCN(C(=O)CCCCCCCCCCNC(=O)[C@H](CCCN=C(N)N)n3cc(C[C@@H](C)CC)nn3)CC2)n1	/	/	7.9µM*	/	/	/
Brc1ccc(C2C3=C(Nc4ncnn42)c2ccccc2OC3c2ccncc2)cc1 (configuration not stated)	-3%	-10	14µM*	-25%	3%	0%
O=C(COc1ccccc1[N+](=O)[O-])N/N=C/c1ccc(O)c([N+](=O)[O-])c1	2%	2	15%	3%	-3%	-3%
COc1ccc(Cn2c(C)nnc2-c2cnn(C)c2N)cc1	28µM*	12	5%	-1%	?	5%
N#Cc1c(N)nc(N)nc1Nc1ccc(Br)cc1	-3%	-1	-22%	-1%	6%	1%
Oc1ccc(N2CCN(C(c3ccncc3)c3nnnn3C3CCCC3)CC2)cc1 (configuration not stated)	-6%	0	-9%	12µM*	-11%	-8%
Cc1c(N/C=C/C(=O)c2ccc(Cl)cc2)c(=O)n(-c2ccccc2)n1C	-8%	-4	18%	14µM*	-11%	-3%
O=C(c1cccc2ccccc12)N1CCCCC1	/	/	-2%	-8%[76.3 µM]	/	/
CN1[C@@H]2CC(OC(=O)[C@H](CO)c3ccccc3)C[C@@H]1[C@H]1O[C@H]12 (some centres not stated)	1%	-2	-3%	/	-8%	/
c1cc(CNc2ccc3c(c2)OCO3)ccn1	4%	10	1%	32µM*	-8%	-3%
C#CCOCCOCCOCCNc1nc(N2CCN(C(=O)CCCCCCCCCCNC(=O)Cn3cc(C[C@@H](C)O)nn3)CC2)nc(N2CCN(C(=O)CCCCCCCCCCNC(=O)[C@H](CCCN=C(N)N)n3cc(C[C@@H](C)CC)nn3)CC2)n1	/	/	2.8µM*	/	/	/
Nc1ccccc1Nc1nc2ccccc2[nH]1	/	/	2%	20µM*	/	/
COc1cc(/C=N/Nc2ccccn2)ccc1O	0%	-5	-14%	25µM*	-4%	/
COc1ccc(Cl)cc1NC(=O)C(=O)NCc1ccc(Cl)cc1	/	/	/	18%[76.3 µM]	/	/
Cc1ccn2c(Nc3ccc4c(c3)OCO4)c(-c3ccco3)nc2c1	/	/	/	5µM*	/	/
